In the library only some 2.8% were active in any assay of this set; here they are far more common.
FGF22 binding: FGF22 (human) thermal shift binding | AID 651658 | recombinant FGF22 thermal shift, SYPRO orange fluorescence; percent of sucrose octasulfate shift, DMSO zero | 340,000 tested, 1.5% active | activity (Tm shift, normalised), % at 9.99 µM;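 active = mean Tm shift, scaled 0 neutral to 100 positive control, at about 1.3% or above, every replicate too, limit read from the data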
Target sequence (Q9HCT0 whole entry, looked up): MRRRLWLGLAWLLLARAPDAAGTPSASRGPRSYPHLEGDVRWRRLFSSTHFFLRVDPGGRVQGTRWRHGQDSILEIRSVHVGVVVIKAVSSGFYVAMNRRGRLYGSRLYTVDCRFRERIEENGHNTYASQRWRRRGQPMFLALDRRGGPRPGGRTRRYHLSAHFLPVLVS
dFosB act: activators of mouse delta FosB homodimer. activation, % at 25 µM. 340,000 tested, 0.99% active. AID 493131. P13346. purified delta FosB, TAMRA-CDK5 oligo fluorescence polarization; percent of positive-control signal above neutral wells;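 active = mean activation above about 17%, with every replicate also reaching it, limit read from the data, passing the limit was not always enough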
SIRT5 block: blocks human SIRT5 desuccinylation of peptide | Purified SirT5, succinyl-peptide AMC, trypsin-coupled fluorescence | Q9NXA8 | AID 652115 | 330,000 tested, 1.1% active | inhibition, % at 15 µM; in the data active = inhibition above about 15%
Target sequence (Q9NXA8 whole entry, looked up): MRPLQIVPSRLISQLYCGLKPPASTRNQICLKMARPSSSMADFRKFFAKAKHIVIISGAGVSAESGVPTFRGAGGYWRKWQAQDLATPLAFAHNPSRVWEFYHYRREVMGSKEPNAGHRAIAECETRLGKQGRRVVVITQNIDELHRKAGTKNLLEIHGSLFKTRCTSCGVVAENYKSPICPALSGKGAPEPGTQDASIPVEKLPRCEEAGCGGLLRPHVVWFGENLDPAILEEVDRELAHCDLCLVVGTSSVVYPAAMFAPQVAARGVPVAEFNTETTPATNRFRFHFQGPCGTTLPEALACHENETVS
PglD inh: PglD (C. jejuni) enzyme inhibition; purified PglD enzyme, DTNB colorimetric CoA detection; inhibition, % at 12.5 µM; 360,000 tested, 0.098% active; AID 602405; in the data active = inhibition above about 16%, passing the limit was not always enough
CDK5 inh: blocks human CDK5/p35 kinase activity; Q00535+Q15078; Recombinant CDK5/p35, ADP-Glo luminescence, 60 min; inhibition, % at 10 µM; 330,000 tested, 0.01% active;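 active = highest replicate inhibition of at least 50% and at least 75% of replicates reaching 50%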;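 note: plate controls were DMSO neutral control for no effect and GW8510 at 10 µM for full effect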
PvdQ inh: P. aeruginosa PvdQ acylase inhibition | inhibition, % at 10 µM | purified PvdQ acylase, fluorescence plate reader | 340,000 tested, 0.063% active; in the data active = inhibition above about 30%, passing the limit was not always enough;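 note: 0% = vehicle neutral wells and 100% = reference inhibitor wells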
The depositor's hits bear a star; nt = not tested or not shown.

SMILES	FGF22 binding	dFosB act	SIRT5 block	PglD inh	CDK5 inh	PvdQ inh
CN1CCN(C(c2ccc(Br)cc2)c2cc(Cl)c3cccnc3c2O)CC1 (stereo not drawn)	-0.2	29.1*	-1.3	0.1	3.2	-13.1
N#Cc1ccc(-c2ccc(OCC(=O)Nc3cccnc3)cc2)cc1	0.0	-18.0	-4.0	-0.7	-0.7	-9.1
Cc1cc(N/N=C/c2ccc(Cl)cc2)nc(NCc2ccccc2)n1	1.6*	53.0*	4.0	nt	-0.4	-4.9
COc1cc(CN(CC(C)C)S(=O)(=O)c2ccccc2Br)cc(OC)c1	43.4*	0.5	nt	-0.8	-2.9	-8.2
CCC(=O)N1C[C@H](O)COC[C@H]2O[C@@H](CC(=O)NC)CC[C@@H]21	0.0	nt	5.3	2.2	nt	nt
C[C@@H]1CN([C@@H](C)CO)S(=O)(=O)c2ccc(Br)cc2O[C@H]1CN(C)CC1CCCC1	-0.1	nt	6.7	5.3	nt	nt
CN(C[C@@H]1N[C@H](CO)[C@@H]1c1ccc(C2=CCCC2)cc1)S(C)(=O)=O	-0.5	nt	15.5*	-3.3	nt	nt
CC(C)NC(=O)N[C@@H]1CC[C@H](CC(=O)NCc2ccc(Oc3ccccc3)cc2)O[C@H]1CO	-0.6	nt	4.7	4.1	nt	nt
NC(=O)c1ccsc1NC(=O)c1ccc2c(c1)CCCC2	0.1	-3.7	0.7	-1.5	0.3	-5.3
Cc1cc(-c2ccccc2)nc(N/N=C/c2ccccc2)n1	-0.7	-6.5	1.3	nt	0.7	-23.6
CCCCCOC(=O)C1=C(C)NC(=O)NC1c1ccc2c(c1)OCO2 (stereo not drawn)	0.0	-6.1	nt	4.7	0.9	1.8
C[C@H](CO)N1C[C@H](C)[C@@H](CN(C)Cc2ccccc2)Oc2ccc(NC(=O)C3CC3)cc2C1=O	-0.1	nt	-3.1	0.0	nt	nt
COc1ccccc1NC(=O)/C(C#N)=C/c1c(C)nn(-c2ccc(F)cc2)c1Cl	43.2*	-10.1	1.3	nt	1.1	6.7
COCCn1c(SCC(=O)N2CCC(C)CC2)nc2c(c1=O)SCC2	0.7	-7.3	25.2*	-0.9	-0.1	-6.6
COCC(=O)N(C)C[C@H]1[C@H](c2ccc(-c3ccccc3)cc2)[C@H](CO)N1C(C)=O	-0.2	nt	0.0	0.9	nt	nt
C[C@H](CO)N1C[C@H](C)[C@@H](CN(C)C(=O)C2CCC2)Oc2cc(-c3cncnc3)ccc2S1(=O)=O	-0.2	nt	5.3	1.9	nt	nt
CC(=Cc1ccccc1)C=C1SC(=S)N(CCCC(=O)Nc2ccc(C(=O)O)c(O)c2)C1=O	2.6*	nt	60.2*	-1.8	nt	nt
CC(C)C(=O)Nc1ccc2c(c1)C(=O)N(C)[C@@H]1CC[C@H](CC(=O)O)O[C@@H]1CO2	-0.2	nt	4.9	-0.7	nt	nt
COCC(=O)Nc1ccc2c(c1)OC[C@@H](C)N(CCc1ccccc1)C[C@@H](C)[C@H](OC)CN(C)C2=O	0.0	nt	31.0*	2.6	nt	nt
O=C(C[C@@H]1C[C@H]2c3cc(NS(=O)(=O)c4ccc(F)cc4)ccc3O[C@H]2[C@@H](CO)O1)NCc1ccc(-c2ccccc2)cc1	nt	nt	15.9*	2.5	nt	nt
O=C(OCC(=O)N1CCc2ccccc21)c1nc(Cl)ccc1Cl	44.3*	-9.3	-6.0	nt	-1.3	-5.2
COc1ccc(S(=O)(=O)Nc2ccc3c(c2)C(=O)N([C@H](C)CO)C[C@@H](C)[C@@H](CN(C)C(=O)NC2CCCCC2)OCCCC[C@H](C)O3)cc1	0.5	nt	3.7	0.1	nt	nt
COc1ccc(Nc2c3ccccc3nc3ccccc23)cc1	-0.1	59.8*	-1.4	0.1	-3.4	-11.6
O=C(C[C@H]1C=C[C@@H](NC(=O)c2ccccc2)[C@H](CO)O1)NCc1ccncn1	0.3	nt	2.4	0.8	nt	nt
COc1ccc2[nH]c(CN3CCN(CC(C)C)C(CCO)C3)c(C)c2c1 (stereo not drawn)	43.4*	-13.8	2.3	1.0	-3.1	-22.2
SMILES	FGF22 binding	dFosB act	SIRT5 block	PglD inh	CDK5 inh	PvdQ inh
CCOC(=O)CC(C#N)c1cn(C)c2ccccc12 (stereo not drawn)	nt	-5.2	nt	0.4	-0.6	37.6*
CCCNC(=O)N1C[C@@H](O)COC[C@@H]2O[C@H](CC(=O)N3CCC(Cc4ccccc4)CC3)CC[C@H]21	-0.2	nt	22.8*	-2.8	nt	nt
C[C@H](CO)N1C[C@H](C)[C@@H](CN(C)Cc2ccc(C(F)(F)F)cc2)Oc2ccc(NC(=O)CCC(F)(F)F)cc2CC1=O	-0.5	nt	7.0	1.0	nt	nt
CCCNC(=O)N1CC(=O)N2[C@@H](CO)[C@H](c3ccc(-c4cccc(C)c4)cc3)[C@@H]2C1	0.6	nt	-1.9	nt	nt	nt
COc1cccc(-c2cnc3c(c2)C(=O)N([C@H](C)CO)C[C@H](C)[C@@H](CN(C)Cc2ccc(F)cc2)O3)c1	0.1	nt	-4.7	2.4	nt	nt
C[C@H](CO)N1C[C@H](C)[C@H](CN(C)C(=O)Nc2ccccc2)OCCCC[C@H](C)Oc2ccc(NC(=O)Cc3ccccc3)cc2C1=O	-0.4	nt	-1.4	2.7	nt	nt
O=C(CCN1C(=O)/C(=C\c2ccccc2)SC1=S)Nc1ccc(C(=O)O)cc1	0.1	-0.9	-4.2	-2.1	0.7	-6.4
CCC(C)[C@H](NS(=O)(=O)c1ccc(F)cc1Br)C(=O)OC (stereo partly drawn)	43.1*	-6.7	nt	4.3	0.5	-15.5
CC1CCN(Cc2c(C(=O)N/N=C/c3cc(Cl)ccc3O)nnn2-c2nonc2N)CC1	0.0	162.1*	-3.7	-3.7	-1.2	3.3
CC(C)(Cc1cccc(CC(C)(C)C(=O)O)c1)C(=O)O	17.3*	-11.6	2.4	19.6	-6.9	-1.8
O=C(Nc1ccccc1)OCCOc1ccc(Cl)cc1Cl	43.9*	-8.0	nt	-0.6	0.0	-14.4
C[C@@H]1CCCCO[C@H](CN(C)Cc2ccc(C(F)(F)F)cc2)[C@@H](C)CN([C@H](C)CO)C(=O)c2cc(NS(=O)(=O)c3cccs3)ccc2O1	-0.9	nt	4.6	3.2	nt	nt
CCOc1ncccc1C(=O)Nc1ccc(F)c(F)c1	43.5*	-19.8	-2.4	nt	-0.6	-6.9
COc1ccc(CCCNC(=O)C2(C)Cc3c(-c4ccc(C(N)=O)cc4)ccnc3O2)cc1 (stereo not drawn)	0.0	nt	nt	4.0	nt	nt
Cc1noc(C)c1S(=O)(=O)N(C)C[C@H]1OCCCC[C@@H](C)Oc2ccc(NC(=O)NC3CCCCC3)cc2C(=O)N([C@@H](C)CO)C[C@H]1C	-0.3	nt	4.2	-2.1	nt	nt

Screening data: PubChem BioAssay, Broad Institute
